# Screening data: PubChem BioAssay, Sanford-Burnham Center for Chemical Genomics
# SENP8 block-1 – SENP8 (human) protease inhibition | inhibition, % at 20 µM | 360,000 compounds, 0.64% hits | AID 602440 | Q96LD8 | recombinant SENP8, Nedd8 substrate fluorescence; in the data active means inhibition mostly above about 40%, no sharp cut-off; inactive means mostly below about 27%
# SENP7 block – blocks the human protease SENP7; Q9BQF6; recombinant SENP7, Z-RLRGG-aminoluciferin luminescence, 40 min; inhibition, % at 5 µM; 330,000 compounds, 1.5% hits; AID 434973;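 active means inhibition above about 50% at the single test dose, limit read from the data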;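 further: plate controls were DMSO with enzyme for no effect and no enzyme buffer wells for full effect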
# Target sequence (Q9BQF6 706-1050 limits assumed): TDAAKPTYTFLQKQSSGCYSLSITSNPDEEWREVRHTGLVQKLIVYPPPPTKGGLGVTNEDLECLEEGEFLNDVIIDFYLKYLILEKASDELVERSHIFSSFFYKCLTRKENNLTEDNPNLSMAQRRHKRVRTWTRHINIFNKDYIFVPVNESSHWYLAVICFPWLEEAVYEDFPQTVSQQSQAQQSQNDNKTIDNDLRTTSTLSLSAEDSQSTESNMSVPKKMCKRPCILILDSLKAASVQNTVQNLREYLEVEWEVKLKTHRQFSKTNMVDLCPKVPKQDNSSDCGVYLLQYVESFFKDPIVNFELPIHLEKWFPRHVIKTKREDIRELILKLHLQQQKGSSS
# SENP6 block – inhibitors of human SENP6 protease | Q9GZR1 | Recombinant SENP6 catalytic domain, aminoluciferin luminescence | inhibition, % at 10 µM | 330,000 compounds, 1.8% hits;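 active means inhibition above about 50% at the single tested dose, limit read from the data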;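 further: plate controls were DMSO wells with enzyme for no effect and DMSO wells lacking enzyme for full effect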
# PPC-1+TRAIL kill – PPC-1 cancer cell killing with TRAIL present. 220,000 compounds, 0.41% hits. AID 1443. PPC-1 cells + TRAIL, ATPLite viability luminescence. cell killing (% activity), % at 4 µM or 5 µM;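 active means cell killing above 50% in the first pass at 4 µM, then a duplicate retest at 5 µM averaging 50% or more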;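 further: plate controls were cells with TRAIL plus DMSO for no effect and medium-only wells lacking cells for full effect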
# SENP8 block-2 – blocks the human protease SENP8; inhibition, % at 10 µM; AID 2540; purified SENP8, Z-RLRGG-aminoluciferin cleavage, luminescence; 330,000 compounds, 1.2% hits; Q96LD8; in the data active means inhibition above about 50%
# TRAIL sens C8 – sensitizes caspase-8 expressing cells to TRAIL; 360,000 compounds, 1% hits; inhibition (viability loss, TRAIL sensitization), % at 10 µM; AID 624354; NB7+C8 cells + TRAIL, ATPlite viability luminescence;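 active means compounds causing at least 50% loss of cell viability in the single-dose screen, relative to plate controls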
# SENP8 confirm – confirmation of human SENP8 protease inhibitors; shares compounds with SENP7 block; Recombinant SENP8, Z-RLRGG-aminoluciferin luminescence, 60 min; inhibition, % at 12.5 µM; 6,200 compounds, 40% hits; AID 488912;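 active means mean inhibition across replicates above about 50%, limit read from the data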
# SENP6 conf – confirmation of human SENP6 protease inhibitors. shares compounds with SENP7 block. recombinant SENP6, Z-RLRGG-aminoluciferin luminescence. inhibition, % at 12.5 µM. 6,200 compounds, 58% hits
# SENP7 conf – human SENP7 inhibition, confirmed | shares compounds with SENP7 block | recombinant SENP7, Z-RLRGG-aminoluciferin luminescence, 40 min | inhibition, % at 12.5 µM | 6,200 compounds, 69% hits | AID 488917
# Casp3 select – caspase-3 inhibition (SENP selectivity assay); shares compounds with SENP7 block; purified caspase-3, Z-DEVD-aminoluciferin luminescence, 60 min; inhibition, % at 12.5 µM; 6,200 compounds, 60% hits;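 active means mean inhibition above about 50%, limit read from the data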;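 further: plate controls were enzyme with DMSO for no effect and wells without caspase-3 for full effect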
# Target sequence (P42574 28-227 limits assumed): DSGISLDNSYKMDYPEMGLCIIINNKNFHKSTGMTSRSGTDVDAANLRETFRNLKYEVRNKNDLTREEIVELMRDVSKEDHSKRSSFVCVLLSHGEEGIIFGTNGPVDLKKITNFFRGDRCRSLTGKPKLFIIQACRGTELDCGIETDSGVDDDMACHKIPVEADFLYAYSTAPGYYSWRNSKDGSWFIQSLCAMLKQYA
# SENP luc ctr – interferes with luciferase luminescence in SENP counter-screen; inhibition, % at 12.5 µM; 6,200 compounds, 39% hits; Pre-incubated SENP8/Z-RLRGG-aminoluciferin, luciferase luminescence interference; shares compounds with SENP7 block;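 active means mean inhibition above about 50% when retested at one dose, limit read from the data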;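 further: plate controls were DMSO wells with completed reaction for no effect and substrate without enzyme for full effect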
# * hit, by the source's call; · = no result shown. Hits are enriched below; roughly 3% of the tested compounds scored in any of these assays.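 How the source made its calls, unless noted: active means mean inhibition above about 50% in the one-dose retest (limit read from the data); inactive means the rest.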
SMILES,SENP8 block-1,SENP7 block,SENP6 block,PPC-1+TRAIL kill,SENP8 block-2,TRAIL sens C8,SENP8 confirm,SENP6 conf,SENP7 conf,Casp3 select,SENP luc ctr
CN(C)C(=O)Oc1ccc(OC(=O)c2ccccc2)cc1,10.6,5.0,90.0*,-7.2,80.7*,-7.8,64.9*,89.3*,98.2*,92.5*,50.9*
O=C1CCCC2=C1C(c1cccnc1)Nc1ccccc1N2 (stereo not given),30.0,-11.6,-18.3,-12.4,-2.1,-8.5,·,·,·,·,·
O=C(Nc1ccc(Cl)cc1)Nc1nccs1,16.0,52.1*,68.0*,0.7,24.8,34.6,50.5*,50.5*,76.7*,39.0,36.9
O=[N+]([O-])c1nccn1CC(O)CN1CC1 (stereo not given),19.8,·,·,·,·,8.6,·,·,·,·,·
O=C(NCCCN1CC1)Nc1cccc2ccccc12,-53.0,·,·,·,·,-15.6,·,·,·,·,·
CC(C)OCCCNC(=O)c1c(N)n(CC2CCCO2)c2nc3ccccc3nc12 (stereo not given),-266.0,66.0*,94.3*,25.1,91.7*,5.5,-19.9,11.9,4.2,-7.5,-14.7
Cc1ncoc1C(=O)NCC1=C(c2ccc(S(C)(=O)=O)cc2)C[C@@H]2CC[C@H]1N2CCOc1ccccc1,10.6,·,·,·,·,-14.5,·,·,·,·,·
Cc1ccc(NC(=O)N2CC2)cc1NC(=O)N1CC1,2.0,·,·,·,·,4.8,·,·,·,·,·
CN1C(=O)C(c2ccc([N+](=O)[O-])cc2[N+](=O)[O-])C(=O)N(C)C1=O,18.5,-2.5,-8.4,·,-4.8,-9.9,·,·,·,·,·
COCCCNC(=O)c1c(N)n(Cc2ccco2)c2nc3ccccc3nc12,-463.6,-0.5,6.6,-1.3,0.4,3.5,·,·,·,·,·
CC(C)[C@H]1C(=O)N2CCC[C@H]2[C@]2(O)O[C@](NC(=O)[C@@H]3C=C4c5cccc6[nH]cc(c56)C[C@H]4N(C)C3)(C(C)C)C(=O)N12,-378.9,39.6,52.2*,33.4,43.3,-2.1,-11.2,3.9,-6.7,-2.0,-8.1
Nc1ccc(C2(c3ccc(N)cc3)CCCCC2)cc1,4.5,-6.4,-9.2,6.6,-2.4,9.8,·,·,·,·,·
Cc1cccc(-n2c(C)nc3ccc(Cl)cc3c2=O)c1,4.5,3.5,4.5,·,-0.8,-7.3,·,·,·,·,·
CC12C=CC(=O)C=C1CCC1C2C(O)CC2(C)C1CCC2(C)O (stereo not given),15.2,·,·,·,·,-14.6,·,·,·,·,·
COC(=O)c1nc(-c2ccc3c(n2)C(=O)C(N)=C(OC)C3=O)c(N)c(-c2ccc(OC)c(OC)c2O)c1C,48.7*,12.7,75.6*,29.3,80.8*,46.4,-7.5,-2.9,10.2,-1.5,-3.9
CN1C(=O)C(=Cc2ccccc2OCc2ccc(Cl)cc2)C(=O)N(C)C1=O,9.9,63.8*,75.1*,-8.2,44.2,-0.7,44.0,57.2*,76.2*,51.9*,69.8*
CCN(CC(=O)Nc1ccc(NC(C)=O)cc1)C(=O)CSC(c1ccccc1)c1ccccc1,5.0,-11.6,-8.9,·,-4.9,9.1,·,·,·,·,·
CN1CC=C(/C=C/c2ccc(-c3ccccc3)cc2)CC1,·,81.5*,85.9*,·,75.6*,·,71.6*,87.6*,97.3*,87.7*,71.7*
CCCCC1C(=O)NC(=S)N(C)C1=O (stereo not given),15.7,·,·,·,·,-2.8,·,·,·,·,·
COCCNC(=O)c1c(N)n(CCC(C)C)c2nc3ccccc3nc12,-287.2,28.8,86.2*,1.9,81.2*,-0.5,4.6,26.3,22.1,5.9,9.5
O=C(c1ccc2nc(-c3ccco3)c(-c3ccco3)nc2c1)N1CCC2(CC1)OCCO2,-170.8,24.8,81.9*,7.2,24.2,-12.4,14.5,17.5,-0.1,0.2,-2.8
CC(C)C[C@H]1C(=O)N2CCCC2[C@]2(O)O[C@](NC(=O)[C@@H]3C=C4c5cccc6[nH]cc(c56)CC4N(C)C3)(C(C)C)C(=O)N12 (stereo not given in full),-388.6,33.4,54.2*,14.4,42.1,-10.1,17.3,29.8,9.8,6.3,-2.1
CSCCC(c1nnnn1Cc1ccccc1)N1CCC(n2c(=O)[nH]c3ccccc32)CC1 (stereo not given),17.1,·,·,·,·,47.0,·,·,·,·,·
Oc1ccccc1-[n+]1c(-c2ccccc2)cc(-c2ccccc2)cc1-c1ccccc1,31.2,3.3,-11.8,·,-5.5,30.8,·,·,·,·,·
Fc1ccccc1CCNCc1cccc(Cl)c1Cl,11.4,5.6,10.2,19.0,-5.5,4.0,·,·,·,·,·
SMILES,SENP8 block-1,SENP7 block,SENP6 block,PPC-1+TRAIL kill,SENP8 block-2,TRAIL sens C8,SENP8 confirm,SENP6 conf,SENP7 conf,Casp3 select,SENP luc ctr
CCOc1ccc(NC(=O)c2c(O)[nH]c(=O)[nH]c2=O)cc1,14.3,80.0*,74.4*,·,59.0*,13.4,71.3*,58.8*,94.9*,83.9*,39.3
OCCNc1c2c(nc3ccccc13)CCCC2,28.8,-0.6,0.0,-16.0,-9.4,10.9,·,·,·,·,·
COc1ccc(Cl)cc1C(=O)C1CCCN(Cc2cnc(C)s2)C1 (stereo not given),7.3,4.4,-4.5,9.8,0.8,-4.2,·,·,·,·,·
CCC(=O)c1ccc(OC)c(OC)c1,-6.8,11.8,-18.6,8.0,-5.3,-6.2,·,·,·,·,·
CCCNC(=O)c1c(N)n(CC2CCCO2)c2nc3ccccc3nc12 (stereo not given),-296.9,79.1*,94.4*,17.8,93.6*,-3.8,9.4,56.1*,34.4,-1.5,-1.8
Cc1ccc(Cn2ccccc2=N)cc1,17.3,·,·,·,·,2.5,·,·,·,·,·
COc1ccc(P2(=O)Nc3ccccc3N2)cc1,-23.1,5.2,23.9,-4.4,9.4,5.0,·,·,·,·,·
Fc1cccc(F)c1-c1nc(-c2ccc(Cl)cc2)no1,5.6,61.2*,71.2*,20.7,65.0*,11.2,30.9,65.9*,63.4*,40.1,31.9
CC(C)CNC(=O)c1c(N)n(Cc2ccco2)c2nc3ccccc3nc12,-331.1,9.8,17.1,-0.9,11.9,5.6,·,·,·,·,·
COc1ccc(-c2nc3ccccc3c(=O)o2)cc1,8.7,89.5*,81.2*,47.1,19.5,55.4*,62.8*,44.3,74.9*,53.9*,33.8
O=C(c1cc2c(s1)-c1ccccc1OC2)N1CCC2(CC1)OCCO2,-276.9,83.6*,83.7*,4.3,70.4*,12.5,74.8*,75.4*,93.6*,83.7*,79.5*
O=P(NCc1ccccc1)(Oc1ccccc1)Oc1ccccc1,12.7,7.8,20.0,12.1,1.3,-7.8,·,·,·,·,·
CCCCn1c(N)c(C(=O)NCc2cccs2)c2nc3ccccc3nc21,-257.2,37.7,87.8*,23.9,93.0*,-3.6,10.2,18.0,16.8,1.9,1.9
